Reference: PubChem BioAssay (NCATS)
Several values for one entry are separate records, joined by “and”; a condition that tells them apart may be missing. Equal entries are not always repeated. Records with an inconclusive call do not appear. Activity calls are given as the source filed them. Unless noted, calls follow the shape of the dose curve; as a rule, active = well fitted curve in the direction sought with a large enough effect; inconclusive = small, poorly fitted or top-dose-only effect, or another doubt; inactive = no such curve, though single readings can be large; an effect the other way counts as inactive or inconclusive.

Experiments:
[1] = qHTS assay for small molecule activators of the p53 signaling pathway (AID 651743; active = well fitted activation curve with a large enough effect in the signal ratio, not every such curve was filed as active; the % refers to the signal ratio; also: potency is read from the fitted curve at half-maximal effect; as to activation: % of control where 0% means no effect); conditions: HCT-116 p53RE-bla, beta-lactamase FRET ratio, 16 h; activation: stronger effect = higher value
How it was run: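 Screen for p53 pathway agonists uses stably transfected p53RE-bla HCT-116 cells, 4,000 per well, treated 16 h at 37 C with compounds in DMSO.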

[2] = qHTS assay for small molecule activators of the nuclear factor-kappa B (NF-kB) signaling pathway (AID 651749; active = well fitted activation curve with a large enough effect in the signal ratio; the % refers to the signal ratio; also: % of control where 0% means no effect); conditions: NF-kB-bla ME-180 cells, beta-lactamase FRET ratio, 16 h; stronger effect = higher value
How it was run: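 Stably transfected ME-180 line; NF-kB response element upstream of beta-lactamase. Treatment: compound or DMSO, 16 hr. Detection: fluorescent FRET substrate.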

[3] = qHTS assay for environmental chemicals that activate the Aryl hydrocarbon Receptor (AhR) signaling pathway (AID 651777); conditions: 1A2-DRE human hepatoma cells, luciferase, 24 h; activation: stronger effect = higher value; also: nearly all actives have a fitted effect of over 15% in size; also: potency is read from the fitted curve at half-maximal effect; as to activation: % of control where 0% means no effect
How it was run: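 Human hepatoma 1A2-DRE cells, stably carrying a dioxin response element and CYP1A2 promoter driving luciferase, were exposed to compounds for 24 hr at 37 C and 5% CO2. Luciferase signal was then read after 30 min One-Glo at room temperature.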

[4] = biological target: Peroxisome proliferator-activated receptor alpha (Homo sapiens) (UniProt Q07869); test: qHTS assay for small molecule agonists of the peroxisome proliferator-activated receptor alpha (PPARalpha) signaling pathway (AID 651778); conditions: PathHunter PPARalpha complementation, chemiluminescence, 6 h; max response: stronger effect = higher value; also: potency is read from the fitted curve at half-maximal effect; as to max response: % of control where 0% means no effect
Chain of Peroxisome proliferator-activated receptor alpha (Homo sapiens) (Q07869 whole entry, looked up): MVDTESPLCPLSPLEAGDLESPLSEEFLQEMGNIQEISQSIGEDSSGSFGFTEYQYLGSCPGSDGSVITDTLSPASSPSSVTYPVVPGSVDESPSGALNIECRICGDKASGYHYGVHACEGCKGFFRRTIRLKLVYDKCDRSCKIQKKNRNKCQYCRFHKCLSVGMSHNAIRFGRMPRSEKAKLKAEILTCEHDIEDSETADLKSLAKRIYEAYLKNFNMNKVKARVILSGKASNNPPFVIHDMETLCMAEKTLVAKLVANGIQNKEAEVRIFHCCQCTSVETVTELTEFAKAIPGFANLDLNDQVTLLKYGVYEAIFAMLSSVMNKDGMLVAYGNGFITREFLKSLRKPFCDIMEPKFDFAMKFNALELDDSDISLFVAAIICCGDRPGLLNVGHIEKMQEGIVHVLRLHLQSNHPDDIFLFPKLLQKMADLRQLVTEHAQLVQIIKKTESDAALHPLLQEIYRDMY
How it was run: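 Chemiluminescence from complemented enzyme reported PPARalpha activation in cells after 6 hr of compound treatment at 37 C. The detection reagent was incubated for 60 min at room temperature, and compounds were scored as agonists.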

[5] = qHTS assay for small molecule agonists of the antioxidant response element (ARE) signaling pathway (AID 651741; active = well fitted activation curve with a large enough effect in the signal ratio; the % refers to the signal ratio; also: potency is read from the fitted curve at half-maximal effect; as to activation: % of control where 0% means no effect)
How it was run: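 Seeding 2,000 ARE-bla HepG2 cells per well preceded a 5 h incubation at 37 C/5% CO2 and a 16 h compound exposure at 37 C. Beta-lactamase reporter activity was then quantified by fluorescence after 2 h with LiveBLAzer B/G FRET substrate.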

[6] = qHTS assay for small molecule disruptors of the mitochondrial membrane potential - 1 hr assay (AID 651754; calls by dose curve; also: nearly all actives have a fitted effect of over 35% in size; also: potency is read from the fitted curve at half-maximal effect)
How it was run: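 HepG2 cells, attached overnight at 37C, were exposed to compound or DMSO vehicle for 1 hr at 37C, 5% CO2, then stained with Mito-MPS dye for 30 min. Red aggregate versus green monomer fluorescence reports membrane potential.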

[7] = qHTS assay for small molecule disruptors of the mitochondrial membrane potential - 5 hr assay (AID 651755; calls by dose curve; also: nearly all actives have a fitted effect of over 40% in size; also: potency is read from the fitted curve at half-maximal effect)
How it was run: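 HepG2, 2,000 cells/well, overnight attach; cpd or DMSO 5 hr, 37C/5% CO2; Mito-MPS 30 min 37C; fluor 490/535 + 540/590 nm.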

[8] = biological target: Tumor necrosis factor (Homo sapiens) (UniProt P01375); test: qHTS assay to identify small molecules that stimulate Tumor Necrosis Factor-alpha (TNF-alpha) secretion (AID 651757; active = well fitted curve in the direction sought with a large enough effect in the signal ratio; the % refers to the signal ratio; also: 0% is about no effect)
Chain of Tumor necrosis factor (Homo sapiens) (P01375 whole entry, looked up): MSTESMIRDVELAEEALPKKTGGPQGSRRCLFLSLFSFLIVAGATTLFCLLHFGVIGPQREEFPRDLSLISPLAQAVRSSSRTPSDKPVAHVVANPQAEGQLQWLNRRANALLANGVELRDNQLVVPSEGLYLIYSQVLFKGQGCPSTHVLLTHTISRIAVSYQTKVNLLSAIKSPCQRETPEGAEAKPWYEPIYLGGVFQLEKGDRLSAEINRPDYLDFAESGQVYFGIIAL
How it was run: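 THP-1 cells were exposed to compounds for 17 hrs at 37 C, after which secreted TNF-alpha was measured by homogeneous HTRF (TR-FRET) using cryptate- and XL665-labeled anti-TNF-alpha antibodies, read after 3 hr at room temperature.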

[9] = qHTS assay to identify small molecules that stimulate interleukin-8 (IL-8) secretion (AID 651758; active = well fitted activation curve with a large enough effect in the signal ratio; the % refers to the signal ratio; also: potency is read from the fitted curve at half-maximal effect; as to activation: 0% is about no effect)
How it was run: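 Secreted IL-8 measured by TR-FRET sandwich (cryptate and XL665 antibodies) from THP-1 cells exposed to compound overnight (16 hrs, 37 C).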

[10] = biological target: Nuclear receptor ROR-gamma (Homo sapiens) (UniProt P51449); test: qHTS assay for small molecule antagonists of the retinoid-related orphan receptor gamma (ROR-gamma) signaling pathway (AID 651802); also: nearly all actives have a fitted effect of over 60% in size; also: potency is read from the fitted curve at half-maximal effect
Chain of Nuclear receptor ROR-gamma (Homo sapiens) (P51449 whole entry, looked up): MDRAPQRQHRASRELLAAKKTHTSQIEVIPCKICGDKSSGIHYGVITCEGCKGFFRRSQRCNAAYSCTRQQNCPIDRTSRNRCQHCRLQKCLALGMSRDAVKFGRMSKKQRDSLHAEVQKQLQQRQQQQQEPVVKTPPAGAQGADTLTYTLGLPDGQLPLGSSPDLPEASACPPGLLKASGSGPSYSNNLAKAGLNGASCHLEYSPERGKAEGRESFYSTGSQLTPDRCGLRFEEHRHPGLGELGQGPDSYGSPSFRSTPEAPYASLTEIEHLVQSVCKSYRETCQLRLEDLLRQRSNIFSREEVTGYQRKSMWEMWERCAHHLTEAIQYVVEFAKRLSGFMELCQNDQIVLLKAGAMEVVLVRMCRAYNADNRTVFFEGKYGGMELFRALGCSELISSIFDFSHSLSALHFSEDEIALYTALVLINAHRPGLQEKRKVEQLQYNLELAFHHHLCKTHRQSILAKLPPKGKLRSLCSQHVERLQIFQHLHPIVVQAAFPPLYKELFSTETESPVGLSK
How it was run: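 CHO cells carrying TET-inducible ROR-gamma and an ROR response element–luciferase reporter were exposed to compound, then induced with doxycycline. After 16hr at 37C, luminescence was read; lower signal indicates antagonism.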

[11] = qHTS for compounds that reverse cellular toxicity of Amyloid beta (A-beta) peptide in yeast: LOPAC Validation Assay (AID 720559);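 also: plate controls were DMSO for no effect and equimolar ferric chloride plus clioquinol rescue for full effect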
How it was run: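 Here, A-beta-toxic yeast grow with test compounds at 30 C for 48 hr before optical density at 600 nm is recorded; data are normalized against DMSO and the FeCl3-clioquinol control.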

[12] = qHTS for Activators of Parkin Expression: LOPAC Validation Assay (NLuc Reporter) (AID 720572;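 also: 0% = DMSO and 100% = positive control compound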)
How it was run: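 Parkin promoter-driven FLuc/NLuc neuronal reporter cells; 24 h plating, 7-pt dose response, 24 h at 37 C/5% CO2; FLuc then NanoLuc reagent, 10 min each, luminescence; DMSO/positive control normalized.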

[13] = qHTS for Activators of Parkin Expression: LOPAC Validation Assay (FLuc Reporter) (AID 720573;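 also: 0% = DMSO and 100% = positive control compounds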)
How it was run: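 Readout is FLuc luminescence from neuronal reporter cells (Parkin promoter, FLuc plus NLuc) after 24 h compound exposure in dose response. Values normalized to neutral DMSO and positive-control compounds.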

[14] = Cell Proliferation Assay against the TMD8 Cell Line (AID 651645); conditions: TMD8 DLBCL cell line proliferation/viability; at 46.1 µM (top of the series) unless noted;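 also: cells exposed to compound for 48 h before reading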
How it was run: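 Cell viability of the ABC DLBCL line TMD8 is measured by CellTiter-Glo luminescence following a 48-hour incubation with compound. Percent activity uses DMSO as 100% and 9.2 uM bortezomib (final) as 0%.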

[15] = Cell Proliferation Assay against the HBL1 Cell Line (AID 651646); conditions: HBL1 DLBCL cells; at 92.2 µM (top of the series) unless noted;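 also: cells exposed to compound for 48 h before reading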
How it was run: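 Luminescent ATP read-out (CellTiter-Glo) after 48 h compound exposure of HBL1 cells at 37 °C; percent activity was scaled between DMSO as 100% and 9.2 uM bortezomib (final) as 0%.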

[16] = Cell Proliferation Assay against the TMD8 Cell Line (Caspase readout at 16 hrs) (AID 651712); conditions: TMD8 lymphoma cells, caspase activation luminescence; also: potency is read from the fitted curve at half-maximal effect
How it was run: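 Apoptotic response of TMD8 cells was judged from caspase 3/7 activation following a 16 hour compound incubation at 37 °C. Luminescent signal was converted to percent activity, with DMSO set as 0% and 9.2 uM final bortezomib as 100%.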

[17] = Cell Proliferation Assay against the TMD8 Cell Line (Caspase readout at 8 hrs) (AID 651713); also: potency is read from the fitted curve at half-maximal effect
How it was run: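 TMD8 cells (500/well) in phenol red-free RPMI with 5% FBS were treated with compounds for 8 h at 37C, 5% CO2. Caspase-Glo 3/7 luminescence was read after 15 min at room temperature and normalised to DMSO (0%) and 9.2 uM bortezomib (100%).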

[18] = biological target: Tyrosine-protein kinase Yes (Homo sapiens) (UniProt P07947); test: qHTS for small molecule inhibitors of Yes1 kinase: Primary Screen (AID 686947);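 also: plate controls were DMSO with enzyme for no effect and no-enzyme DMSO wells for full effect; nearly all actives have a fitted effect of over 60% in size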
Chain of Tyrosine-protein kinase Yes (Homo sapiens) (P07947 whole entry, looked up): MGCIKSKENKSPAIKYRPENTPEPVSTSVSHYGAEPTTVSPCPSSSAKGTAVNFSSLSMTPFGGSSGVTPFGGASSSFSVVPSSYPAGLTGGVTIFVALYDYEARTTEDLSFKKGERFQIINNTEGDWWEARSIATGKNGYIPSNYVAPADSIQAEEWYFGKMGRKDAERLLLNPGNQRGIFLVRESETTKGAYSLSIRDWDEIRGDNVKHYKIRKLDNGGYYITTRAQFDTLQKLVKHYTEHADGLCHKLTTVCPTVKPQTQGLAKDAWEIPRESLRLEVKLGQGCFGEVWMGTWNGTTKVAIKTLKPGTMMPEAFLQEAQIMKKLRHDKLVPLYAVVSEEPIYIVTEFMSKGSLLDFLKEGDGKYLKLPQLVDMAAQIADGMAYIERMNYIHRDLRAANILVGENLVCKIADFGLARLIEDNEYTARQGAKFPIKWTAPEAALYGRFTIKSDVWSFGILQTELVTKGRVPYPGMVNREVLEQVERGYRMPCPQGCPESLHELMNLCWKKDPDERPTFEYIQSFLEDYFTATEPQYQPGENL
How it was run: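 ADP-Glo luminescence readout; final 4 nM Yes1, 0.1 mM ATP, 0.3 mg/mL poly(E4Y), Tris pH 7.5, MgCl2, DTT, Brij-35. 20 min compound preincubation, 60 min reaction at RT. Normalized to DMSO wells with and without enzyme.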

[19] = qHTS for small molecule inhibitors of Yes1 kinase: Counter Assay (AID 686950);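 also: no kinase present so only ADP-Glo detection of a fixed ADP amount is tested; luminescence from ADP-Glo reporting ADP in a fixed ATP and ADP mixture; 0% = DMSO wells with ATP plus ADP and -100% = ATP-only wells without ADP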
How it was run: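 Luminescence read-out from ADP-Glo quantifies a fixed ADP amount (0.02 mM ADP with 0.08 mM ATP) after 60 min at room temperature; signal is normalized between DMSO wells with ATP/ADP and with 0.1 mM ATP alone.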

[20] = biological target: Arylsulfatase A (Homo sapiens) (UniProt P15289); test: qHTS screen for enhancers of Arylsulfatase A (ASA1): LOPAC Validation Assay (AID 720538); conditions: outcome: dose series up to 57.5 µM
Chain of Arylsulfatase A (Homo sapiens) (P15289 whole entry, looked up): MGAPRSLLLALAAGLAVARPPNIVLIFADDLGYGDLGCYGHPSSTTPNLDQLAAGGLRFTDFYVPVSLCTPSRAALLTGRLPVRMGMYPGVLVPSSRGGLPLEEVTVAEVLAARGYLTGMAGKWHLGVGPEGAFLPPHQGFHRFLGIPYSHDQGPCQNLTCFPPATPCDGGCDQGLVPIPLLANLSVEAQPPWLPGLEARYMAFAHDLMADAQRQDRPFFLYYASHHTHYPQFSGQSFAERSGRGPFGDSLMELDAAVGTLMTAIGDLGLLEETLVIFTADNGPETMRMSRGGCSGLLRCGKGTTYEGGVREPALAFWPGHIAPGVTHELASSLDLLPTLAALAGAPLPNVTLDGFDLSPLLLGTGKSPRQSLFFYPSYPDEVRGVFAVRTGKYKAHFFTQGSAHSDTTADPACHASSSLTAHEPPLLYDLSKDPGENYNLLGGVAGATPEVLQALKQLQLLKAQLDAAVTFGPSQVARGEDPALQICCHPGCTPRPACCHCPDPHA
How it was run: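 Cell-based enhancement test: residual ASA activity in SV40-transformed I179S patient fibroblasts is measured by pNCS turnover (0.5mM final, 14h, room temperature) following 48h compound incubation; higher fluorescence indicates activation.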

CN(C)C(=S)SC(=S)N(C)C
inactive: activation [1] -1.54% | activation [2] -1.81% | activation [3] -0.314% | max response [4] 0.0294%

CC(O)(P(=O)(O)O)P(=O)(O)O
inactive: Potency [5] | activation [3] 0.149% | max response [4] 0.583%

CC(O)C(=O)O (stereo not given)
inactive: Potency [5] | activation [1] -0.0251% | activation [2] -0.579% | Potency [6] | Potency [7] | outcome [8] | Potency [9] | activation [3] -0.164% | max response [4] -0.871% | Potency [10]

O=c1ccc2ccccc2o1
active: Potency [5] 501 µM
inactive: activation [1] -4.62% and -2.73% and -3.41% | activation [2] -0.596% and -0.85% and -2.41% | outcome [8] | Potency [9] | activation [3] -0.0038% and -0.214% and 9.96% | max response [4] -5.67% and -0.649% and -3.56% | Potency [10]

C=CCc1ccc(O)c(OC)c1
inactive: Potency [5] | activation [1] 0.303% and -4.38% | outcome [8] | activation [3] 1.13% and 0.0788% | max response [4] -0.867% and -4.24% | Potency [10]

CC(C)(Oc1ccc(Cl)cc1)C(=O)O
inactive: Potency [5] | activation [1] 0.845% | activation [3] -2.05% | max response [4] 8.18%

C[C@H]1C[C@H]2[C@@H]3CCC4=CC(=O)C=C[C@]4(C)[C@@]3(Cl)[C@@H](O)C[C@]2(C)[C@@]1(O)C(=O)CO
inactive: activation [1] -5.8% | activation [3] 0.38% | max response [4] 3.36%

Cc1cc(=O)n(-c2ccccc2)n1C
inactive: Potency [5] | activation [1] 0.703% | activation [2] -1.22% | activation [3] -0.814% | max response [4] 0.347%

O=C1OC(c2ccc(O)cc2)(c2ccc(O)cc2)c2ccccc21
active: Potency [10] 66.8 µM
inactive: Potency [5] | activation [1] 9.17% and -8.34% | activation [2] -1.2% and -2.62% | outcome [8] | Potency [9] | max response [4] -2.04% and -2.85%

CC(C)(C)CC(C)(C)c1ccc(OCCOCC[N+](C)(C)Cc2ccccc2)cc1
inactive: activation [1] 20.5% | Potency [7] | outcome [8] | activation [3] 2.85% and 2.84% | max response [4] -0.283% and 4.47%

CC(=O)Oc1ccc(C(c2ccc(OC(C)=O)cc2)c2ccccn2)cc1
inactive: activation [1] 13.1% | Potency [6] | Potency [7] | outcome [8] | activation [3] 0.887% | max response [4] -4.57% | Potency [10]

C=C(CC)C(=O)c1ccc(OCC(=O)O)c(Cl)c1Cl
inactive: outcome [8] | activation [3] 2.74% | max response [4] -4.86%
active: Potency [5] 2.37 µM | Potency [10] 37.6 µM

Oc1c(I)cc(Cl)c2cccnc12
inactive: activation [1] 24.3% | outcome [8] | Potency [9] | max response [4] 1.34%
active: Potency [5] 26.6 µM | Potency [3] 44.7 µM | Potency [10] 23.7 µM

CN(C)/N=N/c1nc[nH]c1C(N)=O
active: Potency [9] 75 µM
inactive: Potency [5] | activation [3] 1.65% | max response [4] -3.55% | Potency [10]

C[C@]12CC[C@@H]3c4ccc(O)cc4CC[C@H]3[C@@H]1CC[C@@H]2O
active: Potency [10] 33.5 µM
inactive: activation [1] 8.17% | outcome [8] | activation [3] 1.98% | max response [4] 0.86% | outcome [11] | outcome [12] | outcome [13]

COc1cccc2c1C(=O)c1c(O)c3c(c(O)c1C2=O)C[C@@](O)(C(=O)CO)C[C@@H]3O[C@H]1C[C@H](N)[C@H](O)[C@H](C)O1
active: Potency [16] 0.0372 µM | Potency [17] 3.32 µM | Potency [1] 1.58 µM | Potency [6] 2.66 µM | Potency [7] 2.66 µM
20.5% [at 46.1 µM]: viability, percent of control [15]
inactive: activation [2] -4.76% | activation [3] 1.88% | max response [4] -6.93% and -6.66% | outcome [18] | outcome [19]
0.7%: viability (% of control) [14]

Nc1ccn([C@@H]2O[C@H](CO)[C@@H](O)C2(F)F)c(=O)n1
active: Potency [16] 0.0382 µM
1.47% [at 92.2 µM]: viability (% of control) [14]
55.7%: viability, percent of control [15]
inactive: outcome [18] | outcome [19]

CC/C(=C(/CC)c1ccc(O)cc1)c1ccc(O)cc1
inactive: activation [1] 37.6% | outcome [8] | activation [3] -2.75% and -1.46% | max response [4] -0.699% and -4.24%
active: Potency [5] 24.3 µM and 29.8 µM

COc1cc2c(cc1O)CC[C@@H]1[C@@H]2CC[C@]2(C)[C@@H](O)CC[C@@H]12
inactive: Potency [17] | outcome [18] | outcome [19] | outcome [20] | outcome [11] | outcome [12] | outcome [13]
24.3%: viability (% of control) [14]

Oc1ccc(O)cc1
active: Potency [5] 2.11 µM | Potency [9] 66.8 µM | Potency [10] 10.6 µM
inactive: activation [2] -1.26% | Potency [6] | Potency [7] | max response [4] -2.94% | outcome [20] | outcome [11] | outcome [12] | outcome [13]

Oc1c(Cl)cc(Cl)cc1Sc1cc(Cl)cc(Cl)c1O
inactive: outcome [8] | activation [3] 4.24% and -3.25%
active: Potency [1] 7.94 µM and 14.1 µM | Potency [6] 10.6 µM | Potency [7] 13.3 µM | Potency [4] 28.2 µM and 25.1 µM | Potency [10] 4.73 µM
